The entries come from a sample that favours hits as a whole.
AmpC inh detg = blocks E. coli AmpC beta-lactamase in detergent assay; P00811; AmpC hydrolysis of nitrocefin, absorbance 480 nm, 0.01% Triton; Potency, µM (top dose mostly 114 µM), without a hit: at the top dose activity change, negative = inhibition, actives largely listed as inhibitors; hit rate 0.041% among 370,000; AID 485294;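 note: potency is the fitted concentration of half-maximal effect; 0% = no-compound wells and -100% = no-enzyme wells; nearly all actives have a fitted effect of over 25% in size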
Target sequence (P00811 whole entry, looked up): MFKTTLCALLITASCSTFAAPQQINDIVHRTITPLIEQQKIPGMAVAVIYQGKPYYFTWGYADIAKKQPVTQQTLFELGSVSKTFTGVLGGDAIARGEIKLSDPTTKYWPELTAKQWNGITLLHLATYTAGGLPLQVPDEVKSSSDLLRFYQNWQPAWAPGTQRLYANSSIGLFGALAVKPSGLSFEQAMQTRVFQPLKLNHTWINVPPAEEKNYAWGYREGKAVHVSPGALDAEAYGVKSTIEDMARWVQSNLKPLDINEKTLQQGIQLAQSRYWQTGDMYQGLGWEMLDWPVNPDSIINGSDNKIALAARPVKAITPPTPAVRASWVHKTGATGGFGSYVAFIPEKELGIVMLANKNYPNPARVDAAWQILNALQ
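AmpC (5.3 nM in the dispensed reagent) in 20 mM phosphate pH 7.0 with 0.01% (detergent screen) or 0.0001% Triton X-100 was preincubated with compounds for 15 min at room temperature. Nitrocefin was then added from an 800 uM solution, and hydrolysis was followed at 480 nm.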
CHX counter = affects cycloheximide protein synthesis inhibition readout, counter-screen; cell reporter, cycloheximide protein synthesis inhibition counterscreen; max response, %; hit rate 12% among 300,000; AID 2314; in the data active = max response mostly above about 13%, no sharp cut-off; inactive = mostly below about 14%; note: read at 38.3 µM for the half of the compounds with a filed dose; 0% is about no effect
NS1 function inh = influenza NS1 inhibition; hit rate 0.4% among 270,000; Potency, µM (top dose mostly 46.1 µM), without a hit: at the top dose activity, positive = more growth; AID 2326; calls by dose curve; note: potency is the fitted concentration of half-maximal effect; actives are rising curves; nearly all actives have a fitted effect of over 50% in size
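Recovery from NS1-induced slow growth read by OD600 in budding yeast switched to galactose assay medium (pH 6.0, -URA) at 1:100 dilution. Compound 23 nl per well; the matching strain lacking NS1 serves as control.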
Shiga toxin inh = blocks Shiga toxin action in Vero cells. Vero cells, Shiga toxin protein synthesis inhibition reporter. inhibition, % at 38.7 µM. hit rate 9.2% among 290,000; in the data active = inhibition mostly above about 28%, no sharp cut-off; inactive = mostly below about 43%; note: 0% is about no effect
AmpC no deterg = blocks E. coli AmpC beta-lactamase in detergent-free assay | AmpC nitrocefin hydrolysis, absorbance 480 nm, 0.0001% Triton | Potency, µM (top dose mostly 57.1 µM), for inactives: top-dose activity change, negative = inhibition, most hits filed as inhibitors | hit rate 0.52% among 330,000;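 note: potency is the fitted concentration of half-maximal effect; plate controls were no compound for no effect and no enzyme for full effect; nearly all actives have a fitted effect of over 20% in size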
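AmpC (5.3 nM in the dispensed reagent) in 20 mM phosphate pH 7.0 with 0.01% (detergent screen) or 0.0001% Triton X-100 was preincubated with compounds for 15 min at room temperature. Nitrocefin was then added from an 800 uM solution, and hydrolysis was followed at 480 nm.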
Active calls of the source: *; ? = inconclusive; / = no result shown; + = active, no number; [ ] = dose if it differs, or a comment. Unless noted, calls come from the whole dose curve; as a rule, active = well fitted curve in the direction sought with a large enough effect; inconclusive = small, poorly fitted or top-dose-only effect, or another doubt; inactive = no such curve, though single readings can be large; an effect the other way counts as inactive or inconclusive.

SMILES | AmpC inh detg | CHX counter | NS1 function inh | Shiga toxin inh | AmpC no deterg
Cc1cccc(OCCCC(=O)NNC(=O)CCN2CCN(c3ccccc3)CC2)c1 | -14% | / | / | / | 66%
COC(=O)C1CCN(C(=O)c2ccc(OC)c(S(=O)(=O)N3CCCc4ccccc43)c2)CC1 | / | / | / | / | 167%
COC(=O)Cc1[nH]n(-c2nc3ccccc3s2)c(=O)c1C(C)=Nc1ccc(C)cc1 | -7% | 35* | 2% | 93* | -22%
Cc1cccc(-n2ncc3c2CCCC3NC(=O)CC(F)(F)F)c1C (stereo not drawn) | -3% | -3 | -11% | -7 | 0%
COc1ccc(NC(=O)c2cc3c(=O)n4ccccc4nc3n2C)cc1OC | 0% | 5 | / | 3 | -2%
Cc1ccc2nc(-c3ccncc3)cc(C(=O)N3CCOCC3)c2c1 | 2% | -2 | -12% | -5 | 14%
COc1cc(/C=C/C(=O)c2ccc(O)cc2)ccc1OCC#N | ? | 71* | -7% | 85* | -24%
O=[N+]([O-])c1ccccc1OCCCOc1cccc2cccnc12 | ? | 29* | -30% | / | 30%
CC(=O)Nc1ccc(Nc2nc(-c3cc4ccccc4oc3=O)cs2)cc1 | 0% | 47* | 10% | 69* | -47%
Cc1ccc(C(=O)/C=C/C(=O)c2ccc(C)cc2)cc1 | -2% | 16 | / | 41 | -18%
CCN(CC)CCN(C(=O)c1ccco1)c1nc2c(C)c(C)ccc2s1 | 0% | / | / | / | /
CC(=O)Nc1cccc(NC(=O)CSc2nccn2Cc2ccccc2)c1 | 4% | 13 | 9% | 21 | -6%
NNC(=O)c1ccc(COc2cccc3ccccc23)o1 | 0% | 8 | 16% | 22 | -24%
Nc1ccc2nc(-c3cccc(-c4nc5ccc(N)cc5[nH]4)c3)[nH]c2c1 | 0% | 10 | ? | -4 | -18%
O=C(NCc1ccccc1)c1onc(CS(=O)(=O)c2ccc(Cl)cc2)c1C(=O)NCc1ccccc1 | -12% | / | / | / | -20%
O=C1CCCCC1Sc1nnc(Nc2ccccc2)s1 (stereo not drawn) | 8% | 38* | / | 99* | -20%
CCOc1cc(CNc2cccc3[nH]c(C)nc23)ccc1OC | ? | -3 | 8% | -13 | 42%
C=CCn1c(SCc2ccc(C(=O)Nc3ccccc3)cc2)nnc1-c1ccccc1 | -2% | 19* | 1% | 36 | -22%
c1ccc(-c2ccc(-c3csnn3)cc2)cc1 | -1% | 33* | -4% | 57* | -1%
COc1ccccc1/C=C/C(=O)Nc1ccc2c(c1)CCC2 | ? | 35* | 6% | 34* | -43%
O=C(/C=C/c1ccc2c(c1)OCO2)NCc1ccco1 | ? | 25* | 11% | 33 | -6%
O=C(Cc1ccccc1)Nc1ccc(NC(=O)c2ccco2)nc1 | -4% | 44* | -1% | 105* | -34%
COC(=O)Cc1ccc(NC(C)=O)cc1 | 3% | / | / | / | -9%
c1ccc2c(SCc3cn4ccccc4n3)nncc2c1 | -9% | 38* | / | 76 | -36%
COc1ccc(-c2nn(-c3ccccc3)cc2/C=N/O)cc1 | 6% | 2 | -7% | 9 | -14%
SMILES | AmpC inh detg | CHX counter | NS1 function inh | Shiga toxin inh | AmpC no deterg
Cc1ccc(S(=O)(=O)NCc2ccccn2)cc1C | ? | -3 | -13% | -2 | -12%
Cc1cccc(C(=O)Nc2sc3c(c2C(=O)N2CCCCC2)CCC(C)C3)c1 (stereo not drawn) | 4% | / | / | / | /
CCOC(=O)Cn1nc(-c2ccccc2)nc1-c1ccccc1 | -15% | 26* | -9% | 27 | 9%
O=C(OCc1ccc(F)cc1)c1cc2ccccc2cc1O | -22% | 8.6* | -13% | 15 | -28%
CN(C)CCNC(=O)c1cc2c(s1)-c1ccc(Cl)cc1SC2 | -3% | -8 | -33% | -20 | 79%
CCOC(=O)c1sc(N)c(C(=O)OCC)c1C | 4% | 51* | -30% | 81* | -30%
O=C(NCc1ccccn1)/C(=C/c1ccco1)NC(=O)c1ccccc1 | ? | -3 | 1% | -9 | -5%
O=C(NCc1cccs1)c1ccc(N2CCCCC2)nc1 | -5% | 53* | -48% | 112* | /
CCCCS(=O)CC(O)CSc1nc(-c2ccc(OC)cc2)cc(-c2ccccc2)c1C#N (stereo not drawn) | 12% | / | / | / | /
Cc1cc(OCC(=O)N2CCc3ccccc3C2)c(C)cc1Br | 7% | 27* | -68% | 40* | 15%
O=C(Nc1ccc(Cc2nc3ccccc3s2)cc1)c1ccncc1 | 0% | 10 | 1% | -6 | 21%
